Data reported in PubChem BioAssay AID2284125 (EPA ToxCast).
The source made the active and inactive calls. Rule for the calls: active = hit-call score of the fitted dose curve at least 0.9, where 1 is the maximum; inactive = score below 0.9.

What follows are molecules tested against Beta-2 adrenergic receptor (Homo sapiens) (UniProt P07550) (assay: ERF_FR_GPCR_hADRB2: Eurofins (ERF) G Protein-Coupled Receptor (GPCR) Radioligand Binding LeadHunter Assay for human Adrenoceptor Receptor beta2 Antagonism, conducted at France lab site).
Beta-2 adrenergic receptor (Homo sapiens), sequence (P07550 whole entry, looked up): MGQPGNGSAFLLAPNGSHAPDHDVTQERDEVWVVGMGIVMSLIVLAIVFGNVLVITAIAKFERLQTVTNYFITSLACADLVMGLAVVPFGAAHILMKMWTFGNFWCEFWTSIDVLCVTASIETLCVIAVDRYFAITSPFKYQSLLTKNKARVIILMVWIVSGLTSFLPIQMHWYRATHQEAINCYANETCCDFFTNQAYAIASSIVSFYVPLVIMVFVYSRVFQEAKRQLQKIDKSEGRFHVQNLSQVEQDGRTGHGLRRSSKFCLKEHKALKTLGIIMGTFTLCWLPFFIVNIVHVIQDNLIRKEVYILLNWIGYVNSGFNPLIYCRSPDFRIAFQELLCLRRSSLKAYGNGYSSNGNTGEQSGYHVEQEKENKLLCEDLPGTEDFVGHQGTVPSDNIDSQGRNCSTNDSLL
Protocol: ERF_FR_GPCR_hADRB2 is a biochemical, single-readout assay that uses extracted gene-proteins in a cell-free assay. Measurements were taken 2 hour after chemical dosing in a 96-well plate. See beta2 Human Adrenoceptor GPCR Binding (Antagonist Radioligand) Assay, Cerep.ERF_FR_GPCR_hADRB2 is an assay component calculated from the ERF_FR_GPCR_hADRB2 assay. It is designed to measure radioligand binding using a type of binding reporter as detected by scintillation counting with radiometry technology.Data from the assay component ERF_FR_GPCR_hADRB2 was analyzed at the assay endpoint, ERF_FR_GPCR_hADRB2, in the positive analysis fitting direction relative to DMSO as the negative control and baseline of activity. Using a type of binding reporter, loss-of-signal activity can be used to understand changes in binding as they relate to gene ADRB2. To generalize the intended target to other relatable targets, this assay endpoint is annotated to the gpcr intended target family, where the subfamily is adrenoceptor.
Human cells are incubated for 60 minutes in room temprature, using [3H](-)CGP 12177 ligand at 0.3 Kd (nM) with ICI 118551 control inhibitor.Test Sample Requirements: Minimum for 1) Screen: 60 ul of 10 mM stock -OR- 1 mg (pre-weighed) for […] uM final testing. 2) Dose Response: 90 ul of 10 mM stock -OR- 1 mg (pre-weighed) for a top concentration at 10 uM.
In the case of COc1cc(CCC(=O)CC(=O)CCc2ccc(O)c(OC)c2)ccc1O, the outcome is reported as “inactive”. O=C(/C=C/c1ccc(O)cc1)CC(=O)/C=C/c1ccc(O)cc1 was tested, and the AC50 was 3.68 µM (active).
